Our source for the outcome values is PubChem BioAssay (Tox21).

Molecules are shown by their SMILES. Inconclusive results are not listed. The source made the active and inactive calls. Calls come from the whole dose curve; as a rule, active = well fitted cell-killing curve with a large enough effect in the repeat runs; inconclusive = weak or mixed curves; inactive = flat fitted curve, though single readings scatter.

This test is described as follows: qHTS RealTime-Glo MT Cell Viability Assay in HepG2 cells - 24 hour (AID 1224867). Note: nearly all actives have a fitted effect of over 50% in size. The settings on record: RealTime-Glo luminescence; series mostly up to 76.8 µM. From the text:
U.S. Tox21 Program National Center for Advancing Translational Sciences [NCATS] NIH Chemical Genomics Center [NCGC] U.S. Environmental Protection Agency [EPA] National Institutes of Environmental Health Sciences [NIEHS] National Toxicology Program [NTP] U.S. Food and Drug Administration [FDA] Tox21 Assay Overview: Measure of cell viability is critical in the cell-base assay. Analysis of cell viability is necessary for the characterization of cell responses to cytotoxic drugs and environmental stress. A RealTime-Glo MT Cell Viability Assay to monitor cell viability in real time of continues cell culture during 40 hours of compound treatment was used to screen Tox21 10K library compounds in HepG2 cells. The RealTime-Glo MT Cell Viability Assay is a nonlytic, homogeneous, bioluminescent method to measure cell viability in real time using a simple, plate-based method. The assay involves adding NanoLuc luciferase and a cell-permeant prosubstrate to cells in culture. Viable cells reduce the proprietary prosubstrate to generate a substrate for NanoLuc luciferase. This substrate diffuses from cells into the surrounding culture medium, where it is rapidly used by the NanoLuc Enzyme to produce a luminescent signal. The signal correlates with the number of viable cells, making the assay well suited for cytotoxicity studies.
Tox21 Assay Protocol Summary: The mixture of HepG2 cell suspension and reagents were dispensed at 600cells/6 ul/well in 1536-well tissue culture treated black solid bottom plates using a Multidrop dispenser. After the assay plates were incubated at a 37 C/5% CO2 incubator for 5 hours, 23 nL of compounds dissolved in DMSO, positive and negative controls was transferred to the assay plate by a pintool work station. The plates were incubated at 37 C for 40 hours. The luminescence intensity were measured at 0h, 8h, 16h, 24h, 32h and 40h time points using ViewLux plate reader during compound treatment.
(Quantitative high-throughput screening tests each substance at several concentrations.)
For the compound `[O-][n+]1ccc(Cl)cc1`, the call was inactive.

Consider `C=CC(=O)NC(C)(C)C`, for which the compound was classed as inactive. For `O=C(O)COCC(=O)O` the value was “inactive”; for `O=Cc1ccc(Cl)c([N+](=O)[O-])c1`, “inactive”. Under `O=Cc1ccc([N+](=O)[O-])cc1` stands “inactive”.

As for `COc1ccc(CN(CCN(C)C)c2ncccn2)cc1`, the compound was classed as inactive.

`CCc1ccc(C(=O)C(C)CN2CCCCC2)cc1` (stereo not given): the outcome was inactive. With `OCCc1ccncc1`, the result was inactive.

In the case of `C=C[Si]1(C)O[Si](C)(C=C)O[Si](C)(C=C)O[Si](C)(C=C)O1` (stereo not given), the compound was classed as inactive. With `CCc1cnc(C(=O)O)c(C(=O)O)c1`, the compound was called inactive.

Turning to `CC1(C)C(=O)NC(=O)N1CO`, the result was inactive. For `C=CC(C)(O)CC/C=C(/C)CCC=C(C)C` (stereo not given), the call was inactive. Regarding `CCCCC(CC)COCCC#N` (stereo not given), the outcome was inactive. For `COC(=O)/C=C/C(C)=C\C=C\C(C)=C\C=C\C=C(C)\C=C\C=C(C)\C=C\C(=O)O`, the compound was classed as inactive. For `C[C@H](N)C(=O)N[C@@H](C)C(=O)NC1[C@H]2CN(c3nc4c(cc3F)c(=O)c(C(=O)O)cn4-c3ccc(F)cc3F)C[C@@H]12` (stereo not given in full), the compound was classed as inactive.

As to `CC(C)Oc1ccccc1O`, the result was inactive. Take `CCCCCCCCOCCCN`: the call was inactive.

With `Cc1cccc(C)c1NC(=O)CN1CCCC1`, the compound was called inactive. With `CC1(C)[C@@H]2CC[C@]3(C2)[C@@H]1C(=O)CCC3(C)C`, the compound was called inactive. For the compound `CC(C)(Cc1c[nH]c2ccccc12)NCC(O)COc1ccccc1C#N` (stereo not given), the outcome was inactive. Turning to `CC(=O)S[C@H](C(=O)N[C@H]1Cc2ccccc2[C@H]2CCC[C@@H](C(=O)O)N2C1=O)C(C)C`, the call was inactive.

On to `COc1ccc(/C=C/S(=O)(=O)NC(=O)c2ccc(C)cc2Cl)cc1`, for which the result was inactive. Consider `C=CC(C)CCC=C(C)C` (stereo not given), for which the outcome was inactive. As for `CCCCCO`, the compound was called inactive. Consider `O=C(O)c1cccnc1Nc1cccc(C(F)(F)F)c1`, for which the result was inactive. Under `CC[C@H](NC(C)C)[C@H](O)c1ccc(O)c2[nH]c(=O)ccc12` stands “inactive”; under `Cc1ccc2ccccc2c1[N+](=O)[O-]`, “inactive”; under `C[C@]12CCC(=O)C=C1[C@@H]1C[C@@H]1[C@H]1[C@@H]3[C@@H]4C[C@@H]4[C@@]4(CCC(=O)O4)[C@@]3(C)CC[C@@H]12`, “inactive”. As for `O=c1[nH][nH]c2ccccc12`, the compound was called inactive. Turning to `CCC1=C(C)CN(C(=O)NCCc2ccc(S(=O)(=O)NC(=O)NC3CCC(C)CC3)cc2)C1=O` (stereo not given), the outcome was inactive. For `C=CC(=O)OCCCCCCCCCC`, the call was inactive. Under `CC1(COc2ccc(CC3SC(=O)NC3=O)cc2)CCCCC1` (stereo not given) stands “inactive”.

For `FC(F)(Cl)C(F)(Cl)Cl`, the result was inactive. For `O=C(O)CCc1nc2ccccc2[nH]1` the value was “inactive”.

Take `COc1ccc(/C(C)=C/C(=O)O)c(OC)c1`: the compound was called inactive. Turning to `CC(COc1ccccc1)NC(C)C(O)c1ccc(O)cc1` (stereo not given), the call was inactive.

For `CCC(=O)O[C@]1(C(=O)COC)[C@@H](C)C[C@H]2[C@@H]3CCC4=CC(=O)C=C[C@]4(C)C3(F)[C@@H](O)C[C@@]21C` (stereo not given in full), the compound was called inactive. Take `O=c1c2ccccc2oc2ccccc12`: the result was inactive. Consider `O=[N+]([O-])c1ccccc1CCO`, for which the result was inactive. For `CCCCCCCCCCCCCCCCN` the value was “inactive”.
